# Laboratory results as given in the supplement of paper PMC4166925.
# ± gives the standard deviation of the averaged measurements. Whole data set: some 33,000 sequences, median “E-score (dimensionless, -0.5 to 0.5)” near -0.049, cut for the highest 2% near 0.37. The list comes from a sample in which the highest values are over-represented; it also holds similar and randomly drawn sequences.
# Tested on: T1, PmTbr T-box DNA-binding domain (GST fusion)
# T1 sequence: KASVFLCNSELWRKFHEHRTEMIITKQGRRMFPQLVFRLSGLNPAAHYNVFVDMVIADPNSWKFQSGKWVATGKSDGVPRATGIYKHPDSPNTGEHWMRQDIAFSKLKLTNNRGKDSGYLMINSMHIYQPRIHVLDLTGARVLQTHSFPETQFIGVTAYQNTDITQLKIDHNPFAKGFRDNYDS
# Test: PBM E-score of 8-mer (E-score (dimensionless, -0.5 to 0.5)); Tbr is Tbrain of the sea star Patiria miniata (Pm) or the sea urchin Strongylocentrotus purpuratus (Sp); higher = stronger binding preference
# Details: the construct has about 5 more residues each side
# Experimental: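 Universal protein-binding microarray (Agilent AMADID 016060, 60-bp probes with a 35-bp variable region) incubated with 200 nM GST-fused Patiria miniata Tbr T-box DNA-binding domain (residues 272-466) in PBS pH 7.5. Scored for every ungapped 8-mer (given with its reverse complement) by the Universal PBM Analysis Suite as E-score (modified Wilcoxon-Mann-Whitney enrichment, range -0.5 to 0.5; >0.45 counts as bound) and Z-score of median probe intensity. Two replicate arrays (datasets 1 and 2).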
row,Sequence,PBM E-score of 8-mer
1,CGATGTCA,0.0984 ± 0.03
2,CGGGTCAC,0.113 ± 0.024
3,TGGGTGAA,-0.158 ± 0.043
4,AATAGGTC,-0.258 ± 0.012
5,AAGAGGTA,-0.158 ± 0.021
6,GTGTTAAA,0.429 ± 0.021
7,CCGCATAG,-0.047 ± 0.042
8,CTAGCACC,0.449 ± 0.006
9,CGGCAAAC,-0.0247 ± 0.012
10,GTGACAAC,0.4452 ± 0.0036
11,AAGAGTGT,0.289 ± 0.055
12,ATCATCAC,0.381 ± 0.008
13,ATCGCTTC,0.0264 ± 0.017
14,ATTAACAC,0.449 ± 0.0075
15,CGGTGGGA,-0.0368 ± 0.0018
16,GTGACACA,0.416 ± 0.0096
17,CGGTGCCA,0.195 ± 0.0034
18,CGTGACAG,0.27 ± 0.015
19,ACGCGCGG,0.19 ± 0.031
20,CGTGTGAG,0.363 ± 0.013
21,CTGTCGGA,0.101 ± 0.044
22,ACCCATAT,0.0957 ± 0.013

row,Sequence,PBM E-score of 8-mer
1,ACTAACAG,0.216 ± 0.045
2,CTCAAATA,-0.321 ± 0.072
3,ATATACGA,-0.298 ± 0.059
4,AGTGTCAA,0.447 ± 0.0063
5,GTCACACA,0.3901 ± 0.0019
6,GCTTTCTA,-0.0965 ± 0.11
7,CGAGGTCC,-0.166 ± 0.06
8,GACGATCC,-0.0686 ± 0.12
9,AGTGTGAA,0.48836 ± 0.00035
10,CTAGGTGA,0.398 ± 0.014
11,CGTAGGCC,-0.213 ± 0.033
12,AAGCGCGG,0.0485 ± 0.038
13,ACTAACAC,0.412 ± 0.007
14,ACCGTCGT,0.162 ± 0.045
15,AGAGCCAC,-0.0799 ± 0.014
16,CCACCTGG,0.252 ± 0.0058
17,CGTATGCA,-0.0979 ± 0.032
18,ACTGCACG,-0.149 ± 0.031
19,ACCGAATG,-0.119 ± 0.0097
20,CATTCACC,-0.0785 ± 0.054
21,ATCTTTTG,-0.2448 ± 0.0018
22,AGAGTTGC,0.0099 ± 0.0045

row,Sequence,PBM E-score of 8-mer
1,ACTTGCGA,0.386 ± 0.006
2,ACACTGAC,0.209 ± 0.018
3,ACGCAGCT,0.109 ± 0.075
4,ATGCGACA,0.3323 ± 0.0011
5,TGCCATAA,0.0817 ± 0.098
6,CACTTAAA,0.158 ± 0.01
7,CCTTCGCG,0.2566 ± 0.0012
8,AGGTGGGA,0.418 ± 0.01
9,CGCTTTGC,-0.129 ± 0.036
10,ACTTGTGG,0.196 ± 0.014
11,AGTTCTGC,-0.332 ± 0.0036
12,ATGACACA,0.314 ± 0.0075
13,ATAGTGTA,0.0192 ± 0.0016
14,CTGTCATC,0.141 ± 0.036
15,AAGTGCTG,0.283 ± 0.0071
16,GGGTCTGA,-0.157 ± 0.028
17,CGAGGGCA,-0.019 ± 0.015
18,CAGGCACC,-0.0396 ± 0.032
19,AGATACTC,-0.119 ± 0.09
20,ACCTTCCA,0.0703 ± 0.049
21,CATGTGTC,0.309 ± 0.03
22,AGCGAACG,0.0481 ± 0.02

row,Sequence,PBM E-score of 8-mer
1,CTTTGTCC,0.109 ± 0.0064
2,CGGTGAGA,0.236 ± 0.0071
3,AGAGGGTC,-0.202 ± 0.011
4,AATTCGCA,0.339 ± 0.032
5,AGCGCTAA,0.362 ± 0.02
6,GTAGCCCA,-0.311 ± 0.012
7,CACCTCGA,0.4483 ± 0.002
8,AAAGTGCG,0.315 ± 0.013
9,CTGTGAGA,0.314 ± 0.0081
10,GTTGACAA,0.3821 ± 0.0035
11,ACACCCCG,0.397 ± 0.029
12,AGGTGGCG,0.412 ± 0.023
13,ACCACCAA,0.0394 ± 0.048
14,GTCGCCAA,0.288 ± 0.038
15,CTTATCAC,0.331 ± 0.023
16,ACGTGTCC,0.0892 ± 0.034
17,AGCACCGC,0.0529 ± 0.038
18,ACTATGCT,0.00416 ± 0.025
19,ATGTTGGA,-0.0683 ± 0.0083
20,ACTAGCAG,-0.0294 ± 0.074
